This is an account of results in PubChem BioAssay (NCATS).

The structures appear in SMILES notation. Records with an inconclusive call do not appear. Entries that show only a call come without a potency. The source made the active and inactive calls. Unless noted, calls come from the whole dose curve; as a rule, active = well fitted curve in the direction sought with a large enough effect; inconclusive = small, poorly fitted or top-dose-only effect, or another doubt; inactive = no such curve, though single readings can be large; an effect the other way counts as inactive or inconclusive.

Assay [1] has as its target Mitogen-activated protein kinase 10 (Mus musculus) (UniProt Q61831). The assay is described as follows: JNK3 AlphaScreen Assay (AID 530; active = well fitted curve in either direction with a large enough effect, not every such curve was filed as active;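 note: kinase came from lysate of stimulated human HepG2 cells; signal reports phosphorylation of biotinylated GST-cJun 1-79 at Ser73 with 10 µM ATP; series mostly up to about 57 µM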). An outline of the steps: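 Compound titrations were preincubated 15 minutes at room temperature with substrate, antibody and pre-activated JNK3-containing HepG2 lysate. Reactions were started with 10 uM ATP and stopped with EDTA-containing bead buffer for AlphaScreen detection.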
(In general: In Alpha technology, singlet oxygen from a donor bead excites a nearby acceptor bead.)

Assay [2] addresses Cytochrome P450 3A4 (Homo sapiens) (UniProt P08684). The assay is described as follows: qHTS Assay for Inhibitors and Substrates of Cytochrome P450 3A4 (AID 884). Note: nearly all actives have a fitted effect of over 50% in size. Note: potency is the fitted concentration of half-maximal effect. An outline of the steps:
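20 nM human CYP3A4 with 25 uM Luciferin-PPXE (at KM) in 200 mM KPO4, preincubated 10 min with compound; NADPH regeneration started a 60 min RT reaction. Luciferin detected by luminescence, normalized to 57 uM ketoconazole as full inhibition.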
For orientation: qHTS replaces the single test concentration by a dilution series.

The target is the same in assay [3]. The assay is described as follows: qHTS Assay for Activators of Cytochrome P450 3A4 (AID 885). Note: nearly all actives have a fitted effect of over 65% in size. Note: potency is the fitted concentration of half-maximal effect. An outline of the steps:
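Human CYP3A4 (20 nM) with Luciferin-PPXE at 25 uM (its KM) in 200 mM KPO4; 10 min compound preincubation, then NADPH regeneration and 60 min reaction at RT. Luciferin read by luminescence; normalized to 57 uM ketoconazole full inhibition.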

Sequence of Cytochrome P450 3A4 (Homo sapiens) (P08684 whole entry, looked up): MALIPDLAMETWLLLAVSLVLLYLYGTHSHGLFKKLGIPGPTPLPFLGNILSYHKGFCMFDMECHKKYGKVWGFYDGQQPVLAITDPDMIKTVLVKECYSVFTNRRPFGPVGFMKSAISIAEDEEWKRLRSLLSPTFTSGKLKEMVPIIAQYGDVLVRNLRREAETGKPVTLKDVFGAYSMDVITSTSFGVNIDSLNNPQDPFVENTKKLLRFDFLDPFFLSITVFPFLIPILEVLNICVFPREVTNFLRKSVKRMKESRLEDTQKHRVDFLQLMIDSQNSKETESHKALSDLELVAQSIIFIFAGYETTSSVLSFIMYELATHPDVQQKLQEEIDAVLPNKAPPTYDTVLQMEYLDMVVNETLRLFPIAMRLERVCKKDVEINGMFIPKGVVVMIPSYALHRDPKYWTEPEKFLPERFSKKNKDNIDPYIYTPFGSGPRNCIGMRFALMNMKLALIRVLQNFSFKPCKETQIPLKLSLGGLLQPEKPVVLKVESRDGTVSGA

On to `COC(=O)[C@H](Cc1ccccc1)NC(=O)[C@H]1C[C@@H]1[C@H](NC(=O)OCc1ccccc1)c1ccccc1`, for which the result in assay [1] was inactive. In addition, the Potency in assay [2] was 7.94 µM (active). Besides, the Potency result in assay [3] was “inactive”.

`CN(C)C(=O)[C@@H]1C[C@H]1[C@@H](NC(=O)OCc1ccccc1)c1ccccc1`: the call in assay [1] was inactive. Further, the Potency in assay [2] was 10 µM (active). The Potency result in assay [3] was “inactive”.

Turning to `COC(=O)c1ccc(C(NC(=O)OCc2ccccc2)/C(C)=C/[C@@H](C)C(=O)N(C)Cc2cccnc2)cc1` (stereo partly specified), in assay [1], the outcome was inactive. Moreover, in assay [2], the Potency was 0.794 µM (active). Also, in assay [3], the Potency result is “inactive”.

For the compound `COC(=O)c1ccc(C(NC(=O)OCc2ccccc2)/C(=C/[C@@H](C)C(=O)NCc2cccnc2)c2cccnc2)cc1` (stereo partly specified), in assay [1], the compound was called inactive. The Potency in assay [2] was 1 µM (active). In addition, the Potency result in assay [3] was “inactive”.

With `C[C@]1(C(=O)NCc2cc(F)cc(C(F)(F)F)c2)C=C[C@@H](Cc2ccccc2)N1C(=O)c1ccccc1`, in assay [1], the result was inactive. Also, the Potency in assay [2] is 2 µM (active). For the same compound, the Potency result in assay [3] was “inactive”.

Turning to `COC(=O)c1ccc(C(NC(=O)OCc2ccccc2)/C(I)=C/[C@@H](C)C(=O)Nc2ccccc2)cc1` (stereo partly specified), the result in assay [1] was inactive. The Potency in assay [2] is 2 µM (active). Also, the Potency result in assay [3] is “inactive”.

Turning to `COCCNC(=O)C1(C)C=CC2(CCCCC2)N1C(=O)c1ccccc1` (stereo unspecified), the compound was called inactive in assay [1]. Also, in assay [2], the Potency was 15.8 µM (active). Further, in assay [3], the Potency result was “inactive”.

Turning to `Cc1nn(-c2ccccc2)nc1CNC(=O)C(C)Cc1ccccc1` (stereo unspecified), the outcome in assay [1] was inactive. For the same compound, in assay [2], the Potency is 2.51 µM (active). The Potency entry in assay [3] was “inactive”.

On to `COC(=O)c1ccc(C(NC(=O)OCc2ccccc2)/C(=C/[C@@H](C)C(=O)NC2CCCCC2)c2cccnc2)cc1` (stereo partly specified), for which, in assay [1], the call was inactive. Further, the Potency in assay [2] was 1.26 µM (active). Also, the Potency result in assay [3] is “inactive”.

In the case of `C[C@@H]1C=C[C@](Cc2ccccc2)(C(=O)NCCc2c[nH]c3ccccc23)N1C(=O)c1ccccc1`, the outcome in assay [1] was inactive. Also, the Potency in assay [2] is 2.51 µM (active). The Potency entry in assay [3] is “inactive”.

For `C[C@@H]1C=C[C@](Cc2ccccc2)(C(=O)NCCN2CCOCC2)N1C(=O)c1ccccc1`, the result in assay [1] was inactive. Further, in assay [2], the Potency was 5.01 µM (active). The Potency entry in assay [3] was “inactive”.

Take `CC(=O)N1[C@H](Cc2ccccc2)C=C[C@]1(C)C(=O)NCc1cc(F)cc(C(F)(F)F)c1`: the compound was classed as inactive in assay [1]. For the same compound, the Potency in assay [2] was 6.31 µM (active). Moreover, the Potency entry in assay [3] is “inactive”.

For the compound `CC(C)(C)NC(=O)C(c1ccc(I)cc1)N(CCN1CCOCC1)C(=O)CCCNC(=O)c1ccccc1` (stereo unspecified), in assay [1], the compound was called inactive. For the same compound, the Potency in assay [2] was 3.98 µM (active). Further, the Potency entry in assay [3] was “inactive”.

Consider `COC(=O)c1ccc(C(NC(=O)OCc2ccccc2)/C(F)=C/[C@@H](C)C(=O)NCc2ccc(OC)c(OC)c2)cc1` (stereo partly specified), for which the compound was called inactive in assay [1]. Further, the Potency in assay [2] was 5.01 µM (active). In assay [3], the Potency entry was “inactive”.

With `COC(=O)c1ccc(C(NC(=O)OCc2ccccc2)/C(F)=C/[C@@H](C)C(=O)NCc2ccc(-c3ccccc3)cc2)cc1` (stereo partly specified), the compound was called inactive in assay [1]. Besides, the Potency in assay [2] was 3.98 µM (active). Further, in assay [3], the Potency result is “inactive”.

Consider `CCCCNC(=O)C(c1ccc(-c2ccccc2)cc1)N(CCN1CCOCC1)C(=O)CCCCCN1C(=O)NC(c2ccc([N+](=O)[O-])cc2)C(C(=O)OCc2ccccc2)=C1C` (stereo unspecified), for which the call in assay [1] was inactive. The Potency in assay [2] is 2.51 µM (active). Besides, the Potency result in assay [3] is “inactive”.

On to `CC1=C(C(=O)OCc2ccccc2)C(C2CCCCC2)NC(=O)N1CCCCCC(=O)O` (stereo unspecified), for which the outcome in assay [1] was inactive. Also, the Potency entry in assay [2] is “inactive”. In addition, in assay [3], the Potency is 15.8 µM (active).

`CCNC(=O)[C@H](C)/C=C/C(NC(=O)OCc1ccccc1)c1ccc(C(=O)OC)cc1` (stereo partly specified): the compound was called inactive in assay [1]. Further, the Potency in assay [2] was 6.31 µM (active). The Potency result in assay [3] was “inactive”.

As for `COC(=O)c1ccc(C(NC(=O)OCc2ccccc2)/C(I)=C/[C@@H](C)C(=O)NCC2CC2)cc1` (stereo partly specified), in assay [1], the call was inactive. For the same compound, the Potency in assay [2] is 3.98 µM (active). Moreover, in assay [3], the Potency result was “inactive”.

As to `COC(=O)c1ccc(C(NC(=O)OCc2ccccc2)/C(C)=C/[C@@H](C)C(=O)NCCc2c[nH]c3ccc(OC)cc23)cc1` (stereo partly specified), the call in assay [1] was inactive. Also, the Potency in assay [2] was 2 µM (active). For the same compound, the Potency result in assay [3] is “inactive”.

As to `COC(=O)c1ccc(C(NC(=O)OCc2ccccc2)/C(F)=C/[C@@H](C)C(=O)NCc2nc3ccccc3s2)cc1` (stereo partly specified), in assay [1], the compound was called inactive. Moreover, in assay [2], the Potency is 7.94 µM (active). Besides, in assay [3], the Potency entry is “inactive”.

For the compound `C/C(=C\[C@@H](NP(=O)(c1ccccc1)c1ccccc1)c1ccccc1)CO[Si](c1ccccc1)(c1ccccc1)C(C)(C)C`, the outcome in assay [1] was inactive. Moreover, the Potency in assay [2] was 2 µM (active). In addition, the Potency entry in assay [3] was “inactive”.

Take `CC(=O)N1[C@H](C)C=C[C@]1(Cc1ccccc1)C(=O)NCc1cc(F)cc(C(F)(F)F)c1`: in assay [1], the compound was called inactive. In assay [2], the Potency is 3.16 µM (active). Besides, the Potency entry in assay [3] was “inactive”.

Consider `COC(=O)[C@@]1(C)C=C[C@@H](Cc2ccccc2)N1C`, for which the compound was called inactive in assay [1]. In addition, the Potency in assay [2] was 12.6 µM (active). The Potency entry in assay [3] is “inactive”.

Turning to `CC(=O)N1C2(C=CC1(C)C(=O)NCc1cc(F)cc(C(F)(F)F)c1)CCCCC2` (stereo unspecified), the compound was classed as inactive in assay [1]. The Potency in assay [2] was 10 µM (active). For the same compound, the Potency entry in assay [3] was “inactive”.

Consider `COC(=O)c1ccc(C(NC(=O)OCc2ccccc2)/C(F)=C/[C@@H](C)C(=O)NCCN2CCOCC2)cc1` (stereo partly specified), for which the call in assay [1] was inactive. In assay [2], the Potency was 3.98 µM (active). In addition, in assay [3], the Potency entry was “inactive”.

As for `CCCCCCN(C(=O)CCCCCN1C(=O)NC(c2ccc(-c3ccccc3)cc2)C(C(=O)OCc2ccccc2)=C1C)C(C)C(=O)NCCCC` (stereo unspecified), the compound was classed as inactive in assay [1]. In assay [2], the Potency was 3.16 µM (active). Moreover, the Potency result in assay [3] is “inactive”.
